Experimental data as given in PubChem BioAssay (NCI).
Compounds without any hit were thinned out: in the full panel of roughly 79,000, 15% have a hit. Calls of active or inactive are those of the source. Rule as the data show it: active = growth inhibition above about 70%; inactive = the rest.

Assay: NCI Yeast Anticancer Drug Screen. Data for the mgt1 strain (AID 153)
Details: S. cerevisiae mgt1 mutant growth inhibition, active compounds read high
Protocol: Growth inhibition of yeast strains with defined genetic alterations is measured as a screen for potential anti-cancer activity. Selected strains with alterations in DNA damage repair or cell cycle control were exposed to compounds and growth inhibition was measured relative to vehicle treated controls. The strain used in this assay is mgt1

Measured: growth inhibition

CCOC(=O)C1([Se]c2ccccc2)CCCC1=O (stereo not given)
active: at 100.0 µM 85%
inactive: at 1.2 µM -4% | at 3.7 µM -5% | at 11.0 µM 4% | at 33.0 µM 32%

C[CH2][Sn]([CH2]C)([O]S(C)(=O)=O)[O]S(C)(=O)=O
inactive: at 1.2 µM 0% | at 3.7 µM 0% | at 11.0 µM -11% | at 33.0 µM -7% | at 100.0 µM 37%

Nc1nc(N)c2c(Cl)c(CNc3ccc(C(=O)NC(CC(=O)O)C(=O)O)cc3)ccc2n1 (stereo not given)
inactive: at 1.2 µM 6% | at 3.7 µM -3% | at 11.0 µM -2% | at 33.0 µM 30% | at 100.0 µM 55%

O=C(COc1ccc(Cl)cc1Cl)NO
inactive: at 1.2 µM -5% | at 3.7 µM -5% | at 11.0 µM -5% | at 33.0 µM 4% | at 100.0 µM 58%

CN(C)CCSC1=Nc2ccc(Cl)cc2C(c2ccccc2Cl)=NC1
inactive: at 1.2 µM -2% | at 3.7 µM -1% | at 11.0 µM 0% | at 33.0 µM 6% | at 100.0 µM 66%

CC1=C(N2CC2)C(=O)c2ccccc2C1=O
inactive: at 1.2 µM 0% | at 3.7 µM -49% | at 11.0 µM 2% | at 33.0 µM 13% | at 100.0 µM 36%

CCN(CCCl)CCCCNc1c2ccccc2nc2ccc(OC)cc12
inactive: at 1.2 µM 9% | at 3.7 µM 14% | at 11.0 µM 42%
active: at 33.0 µM 86% | at 100.0 µM 97%

c1ccc(N=c2nc(N3CCOCC3)ss2)cc1
inactive: at 1.2 µM -3% | at 3.7 µM 11%
active: at 11.0 µM 71% | at 33.0 µM 99% | at 100.0 µM 99%
